Sampled rows, rich in hits. Any-hit rate of the full collection: about 11%.
12-hLO inh = 12-hLO (ALOX12) enzyme inhibition. Potency, µM (titrated, usually from 57.1 µM), without a hit: at the highest dose activity change, negative = inhibition, usual class: inhibitors. P18054. actives 0.12% (n = 150,000). AID 1452. purified 12-hLO, xylenol orange hydroperoxide absorbance; active means well fitted curve in the direction sought with a large enough effect; inconclusive means small, poorly fitted or top-dose-only effect, or another doubt; inactive means no such curve, though single readings can be large; an effect the other way counts as inactive or inconclusive; further: potency means the concentration at half of the fitted maximal effect; nearly all actives have a fitted effect of over 55% in size
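Purified human 12hLO (150 nM), preincubated 15 min with compound, then 40 uM arachidonic acid for 30 min, room temperature, Hepes pH 7.0 with 0.01% Triton X-100. Hydroperoxide detected by ferrous iron/xylenol orange; 573/405 nm absorbance ratio gives reaction progress.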
PNC inhibitor = blocks assembly of the perinucleolar compartment; activity change (PNC), negative = inhibition, % at 10 µM; actives 3.1% (n = 140,000); PC3M PTB-GFP, PNC prevalence imaging, 16 h; active compounds read low; AID 2417;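 active means readout at or below -70, meaning at least 70% loss of cells showing the perinucleolar compartment, a nuclear body marking cancer cells; inconclusive means readout between -30 and a set limit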;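 further: plate controls were DMSO wells for no effect and camptothecin positive control wells for full effect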
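PC3M cells stably expressing PTB-GFP, 750–1000 cells/well, treated 16 h at 37 °C with compound (23 nl of library stock), in duplicate. After paraformaldehyde fixation and Hoechst stain, imaged at 20x; PNC prevalence scored by image analysis.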
IMPase Li inh = membrane-permeable IMPase blocker, potentiated with lithium | actives 0.35% (n = 210,000) | CHO-M1 cells, IP1 TR-FRET (IP-One), carbachol + lithium | Potency, µM (doses to about 59.4 µM), for inactives: top-dose activity, negative = IMPase inhibition, actives largely listed as inhibitors | AID 1457; active means well fitted curve in the direction sought with a large enough effect; inconclusive means small, poorly fitted or top-dose-only effect, or another doubt; inactive means no such curve, though single readings can be large; an effect the other way counts as inactive or inconclusive;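 further: IP1 builds up when IMPase is blocked and the TR-FRET signal falls; potency means the concentration at half of the fitted maximal effect; plate controls were basal vehicle for no effect and high inhibitor control for full effect; nearly all actives have a fitted effect of over 50% in size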
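CHO cells stably expressing M1 receptor (2000/well, cultured 16–30 h) treated 30 min at 37C with compound plus low lithium. Cytosolic IP1 by TR-FRET (665/620 ratio and 620 channel) after 10 min lysis; AC50 by Hill fit.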
IMPase cell inh = cell-permeable inhibitors of inositol monophosphatase (IMPase). AID 901. 120,000 tested, under 10 active. CHO-M1 cells, IP1 accumulation, HTRF TR-FRET ratio. P97697. inhibition (IP1 accumulation), % at 46.1 µM; active means well fitted curve in the direction sought with a large enough effect in the signal ratio, not every such curve was filed as active; inconclusive means small, poorly fitted or top-dose-only effect, or a change in a side signal; inactive means no such curve, though single readings can be large or run the other way; the % refers to the signal ratio;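 further: cells stimulated with carbachol in lithium chloride buffer; plate controls were DMSO basal wells for no effect and reference inhibitor wells for full effect; higher means more IMPase inhibition seen as more IP1 and lower FRET ratio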
Target sequence (P97697 whole entry, looked up): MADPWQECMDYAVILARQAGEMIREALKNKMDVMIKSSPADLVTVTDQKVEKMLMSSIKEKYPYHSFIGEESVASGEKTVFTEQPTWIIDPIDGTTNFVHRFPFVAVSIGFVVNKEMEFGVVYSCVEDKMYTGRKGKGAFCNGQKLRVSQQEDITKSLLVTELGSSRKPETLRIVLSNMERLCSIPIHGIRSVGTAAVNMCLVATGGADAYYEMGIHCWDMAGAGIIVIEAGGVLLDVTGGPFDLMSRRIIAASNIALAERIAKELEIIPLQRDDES
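Elevated IP1 in lysates lowers TR-FRET signal (665/620 ratio and 620 channel reported). Cells were CHO-M1, given carbachol (50 uM as added) plus 50mM LiCl, pH 7.4, 30 min, 37C; compounds titrated up to 46 uM; AC50 by Hill equation.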
ALDH1A1 block = inhibitors of human aldehyde dehydrogenase 1A1; AID 1030; actives 7.3% (n = 220,000); Purified ALDH1A1, NADH fluorescence, propionaldehyde substrate; Potency, µM (series often up to 75.3 µM), without a hit: at the highest dose activity, negative = inhibition, most hits filed as inhibitors;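 further: potency means the concentration at half of the fitted maximal effect; plate controls were no enzyme wells and a reference inhibitor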
HPGD inh = HPGD (human) dehydrogenase inhibition. purified HPGD, NADH fluorescence kinetic, PGE2 substrate. actives 4.3% (n = 150,000). Potency, µM, for inactives: at the highest dose activity change, negative = inhibition, actives largely listed as inhibitors; further: potency means the concentration at half of the fitted maximal effect
Target sequence (P15428 whole entry, looked up): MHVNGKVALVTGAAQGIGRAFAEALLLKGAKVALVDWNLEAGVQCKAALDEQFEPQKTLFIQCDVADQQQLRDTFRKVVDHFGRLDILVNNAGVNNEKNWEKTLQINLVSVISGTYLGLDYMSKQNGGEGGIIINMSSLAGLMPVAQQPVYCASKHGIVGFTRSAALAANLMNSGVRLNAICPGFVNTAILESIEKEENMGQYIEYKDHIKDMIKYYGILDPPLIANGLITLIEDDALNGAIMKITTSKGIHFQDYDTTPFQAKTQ
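NADH formation kinetics: reaction with 30 uM PGE2 and 1 mM NAD+ (final), 20 nM enzyme, Tris-HCl pH 8 with Tween 20, after 15 min compound preincubation at room temperature. Fluorescence change, last versus first of five reads.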
Active calls of the source: *; u = inconclusive; x = no result shown; [ ] = dose if it differs, or a comment. Unless noted, the call rests on the fitted dose curve; in most records, active means well fitted inhibition curve with a large enough effect (not every such curve was filed as active); inconclusive means small, poorly fitted or top-dose-only effect, or another doubt; inactive means no such curve, though single readings can be large or run the other way. Unless noted, on the % scale 0 is the no-effect control and ±100 the full control effect.

SMILES	12-hLO inh	PNC inhibitor	IMPase Li inh	IMPase cell inh	ALDH1A1 block	HPGD inh
Cc1c(NC(=O)C(C)OC(=O)c2cc(-c3cccc4ccccc34)nc3ccccc23)c(=O)n(-c2ccccc2)n1C (stereo not drawn)	2%	-28	-2%	0	u	u
Cc1cc(/C=C2/SC(=O)NC2=O)c(C)n1-c1ccc(N2CCOCC2)cc1	-1%	u	16%	x	-8%	8.9µM*
COc1cccc(-n2c(CN3CCN(c4ccccc4)CC3)nc3ccc([N+](=O)[O-])cc3c2=O)c1	-4%	26	-2%	x	28µM*	-13%
COC(=O)CCCCC(=O)OC	-1%	x	-10%	x	-6%	-1%
CN1CCN(c2ncc3nc(-c4cccc(C#N)c4)c(=O)n(Cc4ccc(F)cc4)c3n2)CC1	x	x	21%	x	u	x
COC(=O)C1=C(C(=O)OC)[C@@H]2N(Cc3ccccc3)c3ccccc3[C@@]23C[C@@H](C(=O)OC)N(S(=O)(=O)c2ccc(C#N)cc2)C3=N1	1%[11.4 µM]	x	5%	x	-6%[13.5 µM]	-9%
O=C(CC(=O)NC1CCCCC1)N/N=C/c1ccccc1Cl	-1%	34	-1%	x	5%	-18%
O=C(c1ccco1)c1nnn(Cc2ccccc2)c1-c1ccccc1	-9%	u	6%[38.3 µM]	u	11µM*	-11%
CC(C)c1ccc(NC(=O)C(c2ccccc2)N(Cc2ccco2)C(=O)CC2NC(=O)NC2=O)cc1 (stereo not drawn)	x	x	-4%	x	7.9µM*	x
CCCCCCNc1ncnc2c1sc1nc(N3CCOCC3)c3c(c12)CCCC3	x	x	x	-3	x	x
Clc1ccccc1Cc1cn2cc(-c3ccccc3)nc2s1	x	x	x	-1	x	x
O=C(Cn1c(=O)[nH]c2ccsc2c1=O)NC1CCCCCC1	-2%	-100*	4%	-8	3%	-9%
COC(=O)Cn1c(=O)cnc2ccccc21	-2%	23	13%[38.3 µM]	-9	u	-21%
CCOC(=O)C(Oc1ccc2c(-c3ccccc3)cc(=O)oc2c1)c1ccccc1 (stereo not drawn)	0%	u	13%	x	u	-19%
N#Cc1c(/N=C/c2cccs2)sc2c1CCC2	-7%	36	25%[38.3 µM]	-11	u	20µM*
C[C@](N)(COP(=O)(O)O)C(=O)O	-2%	x	11%	2	5%	-8%
COc1ccc(CNc2ncnc(N)n2)cc1	1%	-101*	17%[38.3 µM]	6	6%	-1%
CN(Cc1ccco1)c1ccnc(-c2ccccc2C(F)(F)F)n1	x	x	13%	x	u	x
CSc1nc(-c2ccccc2)nc(N2CCCC2)c1C(C)=O	-4%	-1	0%[38.3 µM]	u	4%	20µM*
COc1cc(N=c2ssnc2Cl)c(OC)cc1Cl	20µM*	10	8%[38.3 µM]	9	1.6µM*	3.5µM*
Cc1ccc(SCC(=O)NCC(C)C)cc1	-1%	-15	-2%[38.3 µM]	-2	-1%	16µM*
CCC(C)N1C(=O)CN(C2CCCCCC2)C(=O)C1c1ccccc1F (stereo not drawn)	x	x	8%	x	16µM*	x
Cc1cc(N2CCOCC2)ccc1/C=C1\SC(=O)N(C(C)C)C1=O	2%	13	11%[38.3 µM]	3	5µM*	-17%
Cc1coc(C)c1C(=O)CC1(O)C(=O)Nc2cc(Cl)cc(Cl)c21 (stereo not drawn)	u	u	4%[38.3 µM]	6	3.2µM*	-4%
Cc1ccc(C(=O)N/C(=C\c2ccc(F)cc2)C(=O)NCc2ccncc2)cc1	-2%	-119*	8%	-3	-3%	-6%
SMILES	12-hLO inh	PNC inhibitor	IMPase Li inh	IMPase cell inh	ALDH1A1 block	HPGD inh
COc1ccc(CCNC(=O)COc2ccc([N+](=O)[O-])cc2)cc1	x	x	6%	x	u	x
CC(C)OC(=O)c1nn2c(C(F)(F)F)cc(-c3ccc(Br)o3)nc2c1Br	-7%	44	x	6	18µM*	x
COCCCNC(=O)CSc1nc2ccccc2c(=O)n1CCC(=O)NCCc1ccc(OC)c(OC)c1	x	x	-2%	x	u	x
CC(=O)O[C@H]1C[C@H]2CC[C@@H]3[C@H]4C[C@@H]([N+]5(C)CCCCC5)[C@@H](OC(C)=O)[C@]4(C)CC[C@@H]3[C@@]2(C)C[C@@H]1[N+]1(C)CCCCC1	-1%	x	18%	12	3%	-1%
CCOc1cc(N2CCOCC2)c(OCC)cc1NC(=O)CN1C(=O)NC(C)(C2CC2)C1=O (stereo not drawn)	x	x	5%	x	u	x
CCOc1ccc(C2NC(=O)c3ccccc3O2)cc1 (stereo not drawn)	-3%	7	-8%[38.3 µM]	3	22µM*	-14%
O=C(Oc1ccccc1)C1O[C@@H]1c1ccccc1 (stereo partly drawn)	x	x	2%	x	-7%	-5%
COc1ccc(C(=O)N2CCC[C@@]3(CCN(C(=O)Nc4ccccc4)C3)C2)cc1	0%	x	10%	x	-4%	-5%
O=C(CC1C(=O)NCCN1C(=O)Nc1ccccc1)Nc1ccc(F)cc1 (stereo not drawn)	x	x	x	x	3%	x
C[N+](C)(C)[C@@H](C1=CCCC1=O)c1ccccc1	2%[11.4 µM]	x	x	x	x	x
Fc1cccc(NC(=S)NNc2c3ccccc3nc3ccccc23)c1	x	x	12%	x	3.2µM*	x
CC(=O)N(CCC(c1ccccc1)c1ccco1)Cc1cccs1 (stereo not drawn)	0%	-7	35%[38.3 µM]	9	1.4µM*	28µM*
COC(=O)c1ccc(-n2nnnc2SCC(=O)Nc2ccccc2C(=O)OC)cc1	5%	7	-6%	22	-1%	-22%
C=CCSc1nnc(-c2ccccc2N=Cc2c(C)[nH]n(-c3ccccc3)c2=O)c(=O)[nH]1	11%	u	36%[38.3 µM]	3	u	-21%
Cc1ccccc1-c1nnc(NC(=O)c2ccc(N3C(=O)CCC3=O)cc2)s1	1%	13	-4%	x	u	-16%
CC(C)CN(C)Cc1c(C(=O)N2CCc3ccccc3C2)nc2ccc(Cl)cn12	x	x	18%	x	7.9µM*	x
O=C(NCCCN1CCOCC1)c1ccc(CNS(=O)(=O)c2ccc(Br)cc2)cc1	-1%	-6	24%	x	22µM*	-10%
Cc1ccc(S(=O)(=O)Nc2ccc(NC(=O)c3cccs3)cc2)cc1	x	x	8%	x	28µM*	x
Cc1nn(CCc2nn[nH]n2)c2nc(C(F)(F)F)cc(C(F)(F)F)c12	1%	-84*	-8%[38.3 µM]	4	u	u
CC[C@@]1(O)C(=O)COc2c1cc1n(c2=O)Cc2c-1nc1cccc(C(C)C)c1c2[Si](C)(C)C	-6%	x	-24%	x	u	u
Cc1ccc(NC(=O)/C(Cl)=C\c2ccccc2)cc1	-10%	-30	13%[38.3 µM]	3	4µM*	-22%
Cc1ccc(Cn2c(-n3nc(C)cc3C)nc3c2c(=O)[nH]c(=O)n3C)cc1	-5%	-19	15%[38.3 µM]	-14	11%	-8%

Assay outcomes from PubChem BioAssay.
